In PubChem BioAssay (NCATS):
Results filed as inconclusive are left out. Calls of active or inactive are those of the source. Unless noted, calls come from the whole dose curve; as a rule, active = well fitted curve in the direction sought with a large enough effect; inconclusive = small, poorly fitted or top-dose-only effect, or another doubt; inactive = no such curve, though single readings can be large; an effect the other way counts as inactive or inconclusive.

Legend:
[1] = qHTS to identify inhibitors of the type 1 interferon - major histocompatibility complex class I in skeletal muscle: primary screen against the NCATS Mechanism Interrogation Plate v5.0 (MIPE) Libary (AID 1347411); note: nearly all actives have a fitted effect of over 65% in size; note: potency is the fitted concentration of half-maximal effect;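 for activity change, negative = inhibition: plate controls were vehicle for no effect and reference inhibitor for full effect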
Method in brief: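 Cells were genome-edited human myoblasts carrying a HiBit tag on endogenous HLA-B. They were treated with IFN-beta (4.0 ng/ml) and titrated compounds (top 46 uM) for 24 hrs before lytic HiBiT detection.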

[2] = Primary qHTS for inhibitors of nuclear receptor binding SET domain protein 2 (NSD2) in an isogenic RCH-ACV NSD2 p.E1099K mutant (9B) (AID 1645876); note: nearly all actives have a fitted effect of over 70% in size; note: potency is the fitted concentration of half-maximal effect
[3] = Primary qHTS for inhibitors of nuclear receptor binding SET domain protein 2 (NSD2) in an RCH-ACV wild type WT cells (2C) (AID 1645877); note: nearly all actives have a fitted effect of over 70% in size; note: potency is the fitted concentration of half-maximal effect
[4] = molecular target: Glutathione peroxidase 1 (Homo sapiens) (UniProt P07203); test: Primary qHTS Assay for Inhibitors of Recombinant Selenoprotein Glutathione Peroxidase 1 (GPX1) (AID 1845191); note: nearly all actives have a fitted effect of over 65% in size; note: potency is the fitted concentration of half-maximal effect
Method in brief: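 Recombinant GPX1 (10 nM final) was preincubated with compound for 30 min at room temperature, then reacted with 1 mM GSH, 0.5 mM CHP, 0.5 mM NADPH and 100 nM glutathione reductase; NADPH fluorescence (340/450 nm) was read at 0 and 15 min.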

[5] = qHTS drug screen for cell cycle checkpoint inhibitors in PARPi-resistant BRCA-mutant ovarian cancer cell lines. (AID 1963452; calls by dose curve; note: potency is the fitted concentration of half-maximal effect); conditions: PEO1/OlaR viability, CellTiter-Glo luminescence, 96 h; for Z-AUC: stronger effect = lower value
Method in brief: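 PEO1, PEO4 and PEO1/OlaR ovarian cancer cells, 600 per well, exposed 96 h at 37C to a dilution series. Viability read by CellTiter-Glo luminescence, normalized to DMSO and empty wells; activity summarized as Z-AUC.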

[6] = qHTS assay to identify inhibitors of the type 1 interferon - major histocompatibility complex class I in skeletal muscle: Counter screen cell viability and HiBit confirmation (AID 1347412); conditions: iHSKM muscle cells + IFN-b, HiBiT or CellTiter-Glo, 24 h; for activity change, negative = inhibition: at 45.9 µM (top of the series); note: potency is the fitted concentration of half-maximal effect; for activity change, negative = inhibition: % is set by controls: 0 for no effect and ±100 for the full control effect; for all read-outs here: nearly all actives have a fitted effect of over 60% in size
Method in brief: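 HLA-B*08:01–HiBiT knock-in immortalized human myoblasts (C25cl48) stimulated with 4.0 ng/ml human IFN-beta and dosed with compound in a 12-point 1:3 titration (top final 46 uM). After 24 hrs at 37 C, HiBiT lytic luminescence or CellTiter Glo ATP read out.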

[7] = molecular target: Calcium and integrin-binding protein 1 (Homo sapiens) (UniProt Q99828); test: Primary qHTS for Identification of Calcium Integrin Binding Protein 1 (CIB1) Competitor (AID 1508620);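 note: GST tagged CIB1 binding a fluorescein labelled alphaIIb integrin peptide tracer; top concentration of the series differs between compounds; % is set by controls: 0 for no effect and ±100 for the full control effect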
Method in brief: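 Fluorescence polarization competition: CIB1-GST (1 uM final) preincubated with compound 15 min at room temperature, then FITC-labeled alphaIIb peptide (100 nM final) added for another 15 min. Polarization read at Ex 480/Em 540.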

[8] = molecular target: Phospholipid hydroperoxide glutathione peroxidase GPX4 (Homo sapiens) (UniProt P36969); test: Primary qHTS Assay for Inhibitors of Recombinant Selenoprotein Glutathione Peroxidase 4 (GPX4) (AID 1845192); conditions: outcome: dose series up to 50 µM unless noted; note: % is set by controls: 0 for no effect and ±100 for the full control effect; nearly all actives have a fitted effect of over 65% in size
Method in brief: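 GR-coupled readout: 100 nM GR, 1 mM GSH, 0.5 mM NADPH; NADPH fluorescence (ex 340/em 450 nm) read at t=0 and after 15 min RT. GPX4 200 nM, preincubated 30 min with compound; substrate 0.5 mM CHP.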

[9] = NCATS anti-infectives library activity on the primary C. elegans qHTS viability assay (AID 1745855; calls by dose curve; note: potency is the fitted concentration of half-maximal effect)
Method in brief: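 Viability is taken from GFP fluorescence of PE254-GFP-FLuc C. elegans imaged by laser cytometry over 7 days. Ten L1 worms per well grow at 21 °C on TOP10 E. coli capsules with titrated compound; levamisole marks toxicity.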

[10] = measured here: PEO1 parental Z-AUC

Chain of Glutathione peroxidase 1 (Homo sapiens) (P07203 whole entry, looked up): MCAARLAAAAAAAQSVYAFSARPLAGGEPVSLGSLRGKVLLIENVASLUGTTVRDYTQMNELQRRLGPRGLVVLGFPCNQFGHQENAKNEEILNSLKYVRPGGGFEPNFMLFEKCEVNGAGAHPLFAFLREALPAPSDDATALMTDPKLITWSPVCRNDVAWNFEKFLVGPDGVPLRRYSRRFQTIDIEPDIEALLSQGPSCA
Chain of Calcium and integrin-binding protein 1 (Homo sapiens) (Q99828 whole entry, looked up): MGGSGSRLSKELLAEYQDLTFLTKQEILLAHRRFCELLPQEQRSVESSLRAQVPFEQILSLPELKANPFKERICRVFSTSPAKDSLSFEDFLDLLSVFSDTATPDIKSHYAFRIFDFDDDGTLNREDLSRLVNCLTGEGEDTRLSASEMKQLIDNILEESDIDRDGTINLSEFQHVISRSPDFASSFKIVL
Chain of Phospholipid hydroperoxide glutathione peroxidase GPX4 (Homo sapiens) (P36969 whole entry, looked up): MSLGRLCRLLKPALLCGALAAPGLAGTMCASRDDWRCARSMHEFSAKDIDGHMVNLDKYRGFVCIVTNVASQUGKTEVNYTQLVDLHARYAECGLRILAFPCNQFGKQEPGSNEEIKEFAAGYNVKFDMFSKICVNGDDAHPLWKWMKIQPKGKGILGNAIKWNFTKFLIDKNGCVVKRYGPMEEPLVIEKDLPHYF

Structure (SMILES) | Potency [1] | Potency [2] | Potency [3] | Potency [4] | Z-AUC [5] | Z-AUC [5, 10] | Z-AUC ([5]; measured here: PEO4 Z-AUC) | Potency ([6]; HiBiT) | activity change, negative = inhibition ([6]; Viability) | Potency [5] | Potency ([6]; Viability) | Potency [7] | Potency [8] | Potency [9]
CC1=C2[N-][C@H]([C@H](CC(N)=O)[C@@]2(C)CCC(=O)NC[C@@H](C)OP(=O)([O-])O[C@H]2[C@@H](O)[C@@H](n3cnc4cc(C)c(C)cc43)O[C@@H]2CO)[C@]2(C)N=C(C(C)=C3N=C(C=C4N=C1[C@@H](CCC(N)=O)C4(C)C)[C@@H](CCC(N)=O)[C@]3(C)CC(N)=O)[C@@H](CCC(N)=O)[C@]2(C)CC(N)=O.O.[Co+2] | 8290 nM (active) | inactive | inactive | inactive | -0.864 (inactive) | 0.932 | 0.294 | 14000 nM (active) | -18.1% (inactive) | – | – | – | – | –
CC(=O)c1cc2c(o1)C(=O)c1ccccc1C2=O | 523 nM (active) | 1860 nM (active) | 1320 nM (active) | 1290 nM (active) | – | -1.52 | -1.88 | 249 nM (active) | – | 549 nM (active) | 394 nM (active) | – | – | –
COc1ccc(-n2cnc3cc(C(=O)N4CCCCC4)ccc32)cc1 | inactive | inactive | inactive | inactive | 0.871 (inactive) | 0.696 | 0.92 | – | – | – | – | inactive | inactive | –
C=C1C(=O)O[C@@H]2[C@H]3C(C)=CC[C@@]34O[C@@]4(C)CC[C@@H]12 | 16500 nM (active) | 5250 nM (active) | 4680 nM (active) | inactive | 0.243 (inactive) | 0.182 | 0.342 | 12500 nM (active) | 49.2% (inactive) | – | – | – | – | –
CC[C@@]1(O)C(=O)OCc2c1cc1n(c2=O)Cc2c-1nc1cc(F)c(C)c3c1c2[C@@H](N)CC3 | 165 nM (active) | 3.3 nM (active) | 2.6 nM (active) | – | – | -3.81 | -2.97 | 313 nM (active) | -10.9% (inactive) | 8.7 nM (active) | – | – | – | –
O=C(CCCc1ccc2cccnc2n1)NCc1cc(-c2ccc(F)c(C(F)(F)F)c2)no1 | inactive | inactive | inactive | inactive | -0.51 (inactive) | -0.432 | -0.394 | – | – | – | – | inactive | inactive | –
CCC[C@H](NC(=O)/C(C#N)=C/c1cccc(Br)n1)c1ccccc1 | 4150 nM (active) | 11800 nM (active) | 13200 nM (active) | inactive | 0.211 (inactive) | 0.0929 | 0.0816 | 6250 nM (active) | – | – | – | – | inactive | 4090 nM (active)
